Records with an inconclusive call do not appear. Where a call stands in place of a potency, no number is given. The source made the active and inactive calls. The call rests on the fitted dose curve; in most records, active means well fitted curve in the direction sought with a large enough effect; inconclusive means small, poorly fitted or top-dose-only effect, or another doubt; inactive means no such curve, though single readings can be large or run the other way.
test: Cell viability assay for measurement of the protective activity of small molecules against cell death caused by Zika virus infection in human astrocytes; conditions: human astrocytes ZIKV-induced death, ATP luminescence, 72 h; series mostly up to 46.1 µM
How it was run: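 Protection against Zika-induced death was measured in human astrocytes infected at 2 FFU/cell one hour after compound addition. After 72 h at 37 °C, ATP luminescence was read and converted to percent inhibition of the viability decrease.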

Compound	Potency
c1ccc(CCNc2nc(-c3ccccc3)cs2)cc1	inactive
Cc1csc(NC(=O)c2sc3nc4c(c(C(F)(F)F)c3c2N)CCC4)n1	inactive
Cc1c(N)c(=O)n(-c2ccccc2)n1C	inactive
CC(O)CN1CCN(CC(=O)[O-])CCN(CC(=O)[O-])CCN(CC(=O)[O-])CC1.[Gd+3] (stereo unspecified)	inactive
COc1cccc2c1C(=O)c1c(O)c3c(c(O)c1C2=O)C[C@@](O)(C(=O)CO)C[C@@H]3O[C@H]1C[C@H](N)[C@H](O[C@@H]2CCCCO2)[C@H](C)O1	inactive
CCCS(=O)c1ccc2nc(NC(=O)OC)[nH]c2c1 (stereo unspecified)	inactive
Nc1ccc2c(c1)CN1C(=O)c3ccccc3C1=N2	inactive
Cc1ccc([N+](=O)[O-])[c]2c1[O][Hg]2	inactive
CC(=Cc1ccccc1)C=C1SC(=S)N(CC(=O)O)C1=O	inactive
O=C(O)[C@@H](c1ccc(OCc2ccc3ccccc3n2)cc1)C1CCCC1	inactive
COP(=S)(OC)SCN1C(=O)c2ccccc2C1=O	inactive
C[C@@H](N)c1ccc(C(=O)Nc2ccnc3[nH]ccc23)cc1	inactive
O=C(Nc1cc2cc[nH]c2cn1)c1ccccc1	inactive
CN1CC[C@@]2(C)c3cc(OC(=O)Nc4ccccc4)ccc3N(C)[C@@H]12	inactive
Oc1ccc(/C=C/c2cc(O)cc(O)c2)cc1	inactive
CCCC(=O)OC[C@@H](OC(=O)CCC)[C@@H](OC(=O)CCC)[C@H](Cn1c2nc(=O)[nH]c(=O)c-2nc2cc(C)c(C)cc21)OC(=O)CCC	inactive
CC(C(=O)O)c1ccc2c(c1)[nH]c1ccc(Cl)cc12 (stereo unspecified)	inactive
CO[C@H]1C(=O)[C@]2(C)[C@@H](OC)C[C@H]3OC[C@@]3(OC(C)=O)[C@H]2[C@H](OC(=O)c2ccccc2)[C@]2(O)C[C@H](OC(=O)[C@H](O)[C@@H](NC(=O)OC(C)(C)C)c3ccccc3)C(C)=C1C2(C)C	inactive
O=c1c2ccccc2nc2n1CCc1c-2[nH]c2ccccc12	inactive
Cc1ccc2c(n1)Oc1ccc(C(C)C(=O)OCC(=O)N(C)C)cc1C2 (stereo unspecified)	inactive
Nc1nc2ccc([N+](=O)[O-])cc2s1	inactive
O=c1c2ccccc2[se]n1-c1ccccc1	inactive
S=C(SSC(=S)N1CCCCC1)N1CCCCC1	7.74 µM (active)
COc1ccc(-c2cc(=O)c3c(O)cc(O)cc3o2)cc1O	inactive
CC(C)Oc1ccc2c(=O)c(-c3ccccc3)coc2c1	inactive
O=C(Nc1ccc(OC(F)(F)F)cc1)c1sccc1NCc1ccnc2ccccc12	inactive

Reference: PubChem BioAssay AID1224856 (National Center for Advancing Translational Sciences (NCATS), 2016)
